Experimental data taken from PubChem BioAssay (Tox21).
Inconclusive results are not listed. Unmarked numbers belong to inactive results. Activity calls are given as the source filed them. The call rests on the fitted dose curve; in most records, active means well fitted cell-killing curve with a large enough effect in the repeat runs; inconclusive means weak or mixed curves, or effect the other way; inactive means flat fitted curve, though single readings scatter.

Assay: cAMP Responsive Elements (CRE) small molecule agonists, cell-based qHTS assay: qHTS cell viability counter screen (AID 2060914); further: nearly all actives have a fitted effect of over 50% in size
Conditions: CRE-bla HEK293T viability, CellTiter-Glo luminescence, 5 h; series mostly up to 92.4 µM; activity change, negative = cytotoxicity: at the top concentration
Summary of the method: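 HEK 293T CRE-bla; DMEM + 10% dialyzed FBS, 25 mM HEPES; 18 h pre-incubation; compound 3 h, 37 °C/5% CO2; CellTiter-Glo added after reporter read; luminescence after 30 min RT.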
On the % scale 0 is the no-effect control and ±100 the full control effect; potency means the concentration at half of the fitted maximal effect.

Row | SMILES | activity change, negative = cytotoxicity | Potency
1 | O=C(O)c1cc(O)c2ccccc2c1O | -15.2% | –
2 | O=S(=O)(O)c1ccc(N=Nc2c(O)ccc3ccccc23)cc1 | -23.3% | –
3 | CC[N+]1(CC)CCC(=C(c2ccccc2)c2ccccc2)C1C (stereo not given) | -2.2% [at 42.5 µM] | –
4 | CCCCCCC[N+](CC)(CC)CCCCc1ccc(Cl)cc1 | -4.69% [at 42.5 µM] | –
5 | CN[C@H]1CC[C@@H](c2ccc(Cl)c(Cl)c2)c2ccccc21 | 4.55% [at 42.5 µM] | –
6 | Cc1c(C)c([N+](=O)[O-])c(C(C)(C)C)c([N+](=O)[O-])c1C | -16.7% | –
7 | CCCCOCC(C)O (stereo not given) | -9.12% | –
8 | CCOC(=O)C1=C[C@]2(CC)CCCN3CCc4c(n1c1ccccc41)[C@@H]32 | -1.48% [at 42.5 µM] | –
9 | O=C1CCCCCCCCCCCN1 | – | inactive
10 | Clc1ccccc1-c1nc(-c2ccncc2)no1 | -15% [at 42.5 µM] | –
11 | Cc1nc(-c2ccc(Cl)cc2)oc1COC(C)(C)C(=O)O | -5.88% [at 42.5 µM] | –
12 | O=C(O)CNC(=O)c1ccc([N+](=O)[O-])cc1 | -10.9% | –
13 | CC(C)NC[C@@H](O)COc1ccc(CC(N)=O)cc1 | 1.12% [at 42.5 µM] | –
14 | ClC(Cl)Cl | -24.7% | –
15 | C=C(C)C(=O)OCCC[Si](Cl)(Cl)Cl | -11.7% | –
16 | CN(C)CCCN1c2ccccc2CCc2ccc(Cl)cc21 | – | inactive
17 | CSc1ccc(O)cc1C | 5.82% | –
18 | CC(C)C(=O)OCCOc1ccccc1 | 13.1% | –
19 | Cn1ccc2cc3c(cc21)CCN3C(=O)Nc1cccnc1 | 3% [at 18.9 µM] | –
20 | CCCCCCCCCCCCCCCCBr | 6.55% [at 18.9 µM] | –

Row | SMILES | activity change, negative = cytotoxicity | Potency
21 | O=C(Cl)c1c(Cl)c(Cl)c(C(=O)Cl)c(Cl)c1Cl | – | inactive
22 | C=C[C@](C)(O)CC[C@@H]1[C@@]2(C)CCCC(C)(C)[C@@H]2CC[C@@]1(C)O | -23.8% | –
23 | CNC(=O)N(c1ccccc1)c1ccccc1 | -1.67% | –
24 | Cc1c(C2(c3cc(Br)c(O)c(Br)c3C)OS(=O)(=O)c3ccccc32)cc(Br)c(O)c1Br | – | 52.9 µM (active)
25 | CCCCCCCC(=O)OCCCCCC | -2.26% | –
26 | CCCCCCCCCCCCCCCO | – | inactive
27 | C=C(C)C(=O)OCCOCCOC(=O)C(=C)C | -0.909% | –
28 | CCOC(=O)Oc1ccc(CCNC(=O)[C@H](CCSC)NC(C)=O)cc1OC(=O)OCC | -0.725% [at 42.5 µM] | –
29 | Cn1cc(C(=O)[C@@H]2CCc3nc[nH]c3C2)c2ccccc21 | 5.88% [at 42.5 µM] | –
30 | CCOc1ccc2c(c1)C(C)CC(C)(C)N2 (stereo not given) | 2.85% | –
31 | CC(C)C(C)(C)C(C)(C)C(C)(C)S | -2.64% | –
32 | CC1=CC[C@H](CC=O)C1(C)C | 2.66% | –
33 | COc1cc(C(C)=O)ccc1OCCCN1CCC(c2noc3cc(F)ccc23)CC1 | 10.8% [at 42.5 µM] | –
34 | CCCCCCC(=O)OCC | 11.5% | –
35 | CN(C(=O)CN(CCO)CC(=O)N(C)C(C)(C)Cc1ccccc1)C(C)(C)Cc1ccccc1 | -7.7% [at 42.5 µM] | –
36 | O=C(Oc1ccccc1)c1cccc(C(=O)Oc2ccccc2)c1 | -0.532% | –
37 | CCCCCCC(C)O (stereo not given) | – | inactive
38 | O=C1Nc2ccc(Cl)cc2[C@@](C#CC2CC2)(C(F)(F)F)O1 | -16.2% [at 42.5 µM] | –
39 | O=c1cc(-c2ccccc2)oc2ccc3ccccc3c12 | – | 21.7 µM (active)
40 | CCC(C)c1ccccc1 (stereo not given) | 1.2% | –
